Bioassay records (PubChem)
An excerpt weighted towards active compounds, which were near 2.7% of everything screened.
IP6K1 inhibitor: IP6K1 kinase inhibition; Q92551; IP6K1 kinase, ADP-Glo luminescence, 2 h; active compounds read low; activity change, % (series mostly up to about 58 µM); actives 0.81% (n = 140,000); in the data active = activity change below about -25%; note: % is set by controls: 0 for no effect and ±100 for the full control effect
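ADP-Glo luminescence measures ADP made by human IP6K1 during a 2 h RT reaction with ATP/IP6 (mix at 1.3 mM/130 uM); top library doses 57.5 and 19.1 uM final.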
KDM5B inh: KDM5B demethylase inhibition. Q9UGL1. KDM5B demethylase, FDH-coupled NADH fluorescence (FDH is formaldehyde dehydrogenase). Potency, µM (top dose mostly 57.7 µM), actives largely listed as inhibitors. actives 2.6% (n = 220,000). AID 1347165; active = well fitted inhibition curve with a large enough effect; inconclusive = small, poorly fitted or top-dose-only effect; inactive = no such curve, though single readings can be large or run the other way; note: potency is the fitted concentration of half-maximal effect; 0% is about no effect; nearly all actives have a fitted effect of over 70% in size
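Measured: NADH fluorescence change, 30 min, RT. System: KDM5BΔAP 200 nM final, H3K4me3 peptide, α-KG, Fe(II), ascorbate, NAD⁺ plus FDH, pH 7.5 HEPES. Compounds: titrated, 10 min pre-incubation with enzyme.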
Active calls of the source: *; i = inactive; ? = inconclusive; . = no result given.

SMILES	IP6K1 inhibitor	KDM5B inh
CN(C)C[C@@H]1CN(S(C)(=O)=O)C[C@H]1NC(=O)c1ccncc1	26	i
COc1ccc(NC(=O)Cc2coc3cc(C)c(C)cc23)cc1Cl	.	i
CN(C)c1ncc2c(n1)CCCC2NC(=O)CN1C(=O)NC(C)(C)C1=O (stereo not given)	-7	?
CSCC[C@@H]1NC(=O)c2cc(NC(=O)c3ccc4ccn(C)c4c3)ccc2NC1=O	-14	25µM*
O=C(Nc1ccc2c(c1)CCC2)N1CCc2c(nc3cc(-c4ccccc4)[nH]n3c2=O)C1	42	11µM*
O=C(NCCO)C1CC(=O)N(c2n[nH]c3ccccc23)C1 (stereo not given)	1	i
CCn1cc(-c2ccc(F)cc2)cc1C(=O)NCc1cccnc1	22	i
COc1ccc(-c2nc(C)nc3c2CCC3)c2ccc(C)nc12	13	28µM*
Cc1ccc(Nc2ccnc(N3CCC(NC(=O)c4ccc(Cl)cc4)CC3)n2)cc1	-9	.
O=C1c2cc(N3CCOCC3)nc(-c3ccc(F)cc3)c2CN1CC1CC1	13	40µM*
Fc1ccc(OCc2nnc(-c3ccccc3)o2)cc1F	.	i
CCOC(=O)CSc1nc(-c2ccc(F)cc2)cc(C(F)(F)F)c1C#N	-2	?
O=C(CNC(=O)c1cccc(-c2ccc(C(F)(F)F)cc2)c1)NCc1cccs1	-1	.
COc1ccc(OC)c(-c2cnc3[nH]cc(CC(=O)NCc4cccnc4)c3c2)c1	-16	i
COc1cc(F)ccc1-c1ccc2ncn(C3CC3)c(=O)c2n1	12	32µM*
Cc1noc(-c2ccn3c(CNC(=O)Cc4cccc(F)c4)nnc3c2)n1	39	28µM*
COc1ccccc1NC(=O)Nc1cccc(-c2ccc(N3CCOCC3)nn2)c1	-4	i
CCCNCC1CCCCC1	.	i
Cc1cccc(OCC(=O)N2CCC3(CC2)CN(c2ncccn2)CC3CO)c1 (stereo not given)	-5	20µM*
O=C1c2cc(N3CCOCC3)nc(-c3cccc(CO)c3)c2CN1Cc1ccccc1	3	35µM*
O=C(COc1ccc2ccccc2c1)NCc1ccccc1CN1CCCC1	.	i
Cc1ccc(C)c([S+](=O)([O-])c2nnn3c2nc(NCc2ccncc2)c2ccccc23)c1	3	89µM*
CC1(CNc2ccccc2)COc2ccc(C(=O)NCc3cccs3)cc2N1 (stereo not given)	-3	?
COc1cccc(N2C(=O)NC(=NC3CCCCC3)C23CCCN(CCC(C)C)C3)c1 (stereo not given)	-19	i
C#CCN(C)C(=O)CC1COc2ccc(C(=O)NCCOC)cc2N1C (stereo not given)	8	32µM*
SMILES	IP6K1 inhibitor	KDM5B inh
CC(=O)NC1CCN(c2nc3ncccc3o2)C1 (stereo not given)	18	.
COc1ccc(-c2cc(N3CCC(NC(=O)Cc4ccccc4C)CC3)n[nH]2)cc1	5	?
COc1cccc(C(=O)NCc2nnc3ccc(-c4ccc(C)cc4)nn23)c1OC	-20	14µM*
O=C(CNC(=O)c1ccc(-c2cnc3ccccc3c2)cc1)NCc1cccc(C(F)(F)F)c1	21	.
Cn1cnc2cc(C(=O)N[C@@H]3COCC[C@@H]3OCc3cscn3)ccc21	0	i
CC(=O)Oc1ccc(C(=O)Nc2cccc(-c3nc4cc(C)ccc4o3)c2)cc1	.	i
CCOc1ccc(CCNC(=O)c2noc(C)c2Cn2nc(C)cc2C)cc1	.	i
Cc1nnc([C@@H]2CC(F)(F)CN2C(=O)c2ccoc2C)o1	8	i
COCCN1Cc2ccc(Nc3ccc(OC)cc3)nc2C(C)(C(=O)NC(C)C)C1 (stereo not given)	1	i
CN(C)c1ccc2ncc(Nc3ccccc3Cl)n2n1	-11	35µM*
CNC(=O)c1cnn2cc(C)ccc12	-4	32µM*
Cc1ccc(NC(=O)N2CCc3c(c4ccccc4n3C)C2)cc1C	-2	32µM*
COC(=O)N1CCN(Cc2ccccc2-c2cccnc2)CC1	13	.
CN(CCNC(=O)c1cccnc1N1CC2CC(C1)[C@H]1CCCC(=O)N1C2)C1CCCCC1 (stereo not given in full)	5	32µM*
COc1ccc(-n2c(=O)c3c4c(sc3n(Cc3ccc(C)cc3C)c2=O)CCC4)c(OC)c1	-16	i
CSc1ncc2c(=O)n(CC(=O)Nc3ccccc3F)cnc2n1	.	i
CCOc1cccc(-c2noc(-c3nnn4c3COC(c3ccc(Cl)cc3)C4)n2)c1 (stereo not given)	0	22µM*
COCCN1Cc2ccc(NCC(C)C)nc2C(C)(C(=O)Nc2cccc(F)c2)C1 (stereo not given)	6	32µM*
COc1ccc2nc3n(c2c1)[C@@H](CNS(=O)(=O)Cc1ccccc1)COC3	-20	?
COc1ccc(C)cc1NC(=O)N1CCC(N2CC3CC(C2)[C@H]2CCCC(=O)N2C3)CC1 (stereo not given in full)	5	i
COc1ccc(-c2nccn3cc(C(=O)O)nc23)cc1	-10	28µM*
COc1ccc(C(=O)N[C@H]2CO[C@H]3[C@@H]2OC[C@@H]3Nc2nccc(-c3cccs3)n2)cc1	-8	?
Cn1ncc2c(C(=O)NCc3ccc(F)cc3)cc(-c3ccc(F)cc3)nc21	15	.
COc1ccc(S(=O)(=O)N2CCN(c3ccc(C)c(Cl)c3)CC2)c2ccccc12	.	i
O=C(CSc1nnc(-c2cccnc2)n1C1CC1)c1cc2cc(Cl)ccc2o1	.	i
SMILES	IP6K1 inhibitor	KDM5B inh
O=C(Cc1cccc(Cl)c1)N1CCC(C(=O)N2CCC(N3Cc4ccccc4C3=O)CC2)CC1	12	.
CC(C)(C)c1ccc(CNCCCC(=O)O)cc1	.	i
O=c1n(-c2ccc(C(F)(F)F)cc2)nc2n1CCN(CC1CCCCC1)C2	4	i
CCCCn1c(=O)c(C(=O)NCc2cccc(Cl)c2)nc2cccnc21	17	.
COc1ccc(N2C(=O)C3(CCCCC3)C2C(=O)NCCCN2CCCC2)cc1 (stereo not given)	-10	i
CCc1noc(-c2cccn3c(CNC(=O)c4cccc(F)c4)nnc23)n1	40	22µM*
COCCNC(=O)c1ccc2c(c1)N(C)C(CC(=O)Nc1ccc[nH]c1=O)CO2 (stereo not given)	3	28µM*
Cc1ccc(Nc2ccnc(N3CCCC3C(=O)NC3CCCC3)n2)cc1 (stereo not given)	0	.
CCN(C(=O)C1CCC(CNS(=O)(=O)c2cccc3nsnc23)CC1)c1ccc(C)c(C)c1 (stereo not given)	21	i
CCCS(=O)(=O)N1CC(=O)N(c2ccc(Cl)cc2)C(C)(C(=O)NC2CCCC2)C1 (stereo not given)	25	i
O=C(Cc1ccc(F)cc1)N1CCN(c2nccc(Nc3ccccc3Cl)n2)CC1	-9	.
CN(C)CCOCC1(C)COc2ccc(C(=O)NCc3ccc(F)cc3)cc2N1 (stereo not given)	-11	40µM*
N#Cc1cccnc1N1CCN(Cc2cn(-c3ccccc3)nn2)CC1	-12	22µM*
CCN(CC)c1ccc2nnc(CCC(=O)N3CCC4(CC3)OCCO4)n2n1	.	i
COc1ccc2[nH]cc(C(C(=O)O)N3CCN(C(C)=O)CC3)c2c1 (stereo not given)	.	i
Cc1noc(-c2ccc3c(c2)OCO3)c1C(=O)NCCCc1ccccc1	-2	25µM*
CN(CCC#N)S(=O)(=O)c1cc(Cl)ccc1Cl	.	i
O=C(NCc1cccs1)c1nc(-c2ccc(F)cc2)c2cnccn12	12	40µM*
COc1ccccc1-c1ccnc(N[C@H]2CO[C@H]3[C@@H]2OC[C@@H]3NC(=O)c2ccccc2)n1	-8	35µM*
COc1ncccc1-c1nccc2c(=O)cc(N(C)c3ccccc3)oc12	-9	i
C#CCNC(=O)c1nc(-c2ccc(Cl)nc2)c2ccccn12	11	?
COCCSc1nc2c(c(=O)n(C)c(=O)n2C)n1Cc1ccccc1Cl	.	i
COc1ccc(Nc2ncnc3c2cnn3-c2ccccc2Cl)cc1	.	i
Cc1cc(-c2cnc3[nH]cc(CC(N)=O)c3c2)ccn1	-7	i
